From the supplement of paper PMC10646978
± gives the standard deviation.

Key:
Settings in all cases: modulator concentration 10 µM
[1] = test system: RAW-Dual (murine macrophage reporter line); test: NF-kB reporter (SEAP) activity fold change vs agonist alone; higher = enhanced NF-kB activity
How it was run: (§1)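 RAW-Dual murine macrophage reporter cells were seeded at 50 000 per well in 384-well plates and pre-incubated 1 hour at 37 °C with compound pin-transferred to 10 μM final. After 1 hour, a PRR agonist was added and cells incubated overnight. Supernatant NF-κB (SEAP, QUANTI-Blue, 620 nm absorbance) and IRF (Lucia luciferase, QUANTI-Luc, luminescence) signals were divided by the mean agonist-only control on the same plate to give fold change. Two replicate plates were averaged, with errors by propagation.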

[2] = test system: RAW-Dual (murine macrophage reporter line); test: IRF reporter (Lucia luciferase) activity fold change vs agonist alone; higher = enhanced IRF activity
How it was run: as §1

[3] = test system: RAW-Dual (murine macrophage reporter line); test: viability score (confluency relative to resting cells, overnight) (fraction); higher = more viable, active = viable (0.7 or more)
How it was run: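 Overnight exposure to 10 μM final compound was carried out on RAW-Dual macrophages in 384-well plates. IncuCyte software generated two confluency masks over all wells imaged with IncuCyte. The viability score gives confluency in relation to resting cells. A compound met the cutoff if each mask exceeded 70% of resting cells.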

[4] = agonist: CpG ODN 1826 0.5 ug/mL

Compound	NF-kB reporter [1, 4]	NF-kB reporter ([1]; agonist: LPS 0.1 ug/mL)	NF-kB reporter ([1]; agonist: MPLA […])	IRF reporter ([2]; agonist: 3'3'-cGAMP 10 ug/mL)	IRF reporter ([2]; agonist: LPS 0.1 ug/mL)	IRF reporter ([2]; agonist: MPLA […])	viability score [3]
Oc1nc(O)nc(N(c2ccccc2)c2ccccc2)n1	1.18 ± 0.095	1.02 ± 0.098	1.02 ± 0.09	1 ± 0.13	1.09 ± 0.15	1.08 ± 0.29	1 (active)
Oc1ccc(OCc2ccccc2)cc1	1.78 ± 0.25	1.51 ± 0.34	1.34 ± 0.095	0.665 ± 0.033	1.46 ± 0.27	1.42 ± 0.17	0.832 (active)
CC(C)c1c(C(=O)Nc2ccccc2)c(-c2ccccc2)c(-c2ccc(F)cc2)n1CC[C@@H](O)C[C@@H](O)CC(=O)O [Prestw-1232]	1.63 ± 0.21	1.05 ± 0.11	1.16 ± 0.033	0.893 ± 0.036	0.928 ± 0.068	1.13 ± 0.12	0.995 (active)
Cc1c(OCc2ccc(Cl)cc2)ccc2c(C(F)(F)F)cc(=O)oc12	0.758 ± 0.059	0.94 ± 0.048	1.11 ± 0.17	0.802 ± 0.042	1.06 ± 0.062	1.07 ± 0.094	1.02 (active)
CCOC(=O)c1sc(NC(=O)CSc2nc3ccccc3o2)c(C(=O)OCC)c1C	1.01 ± 0.057	1.11 ± 0.09	1.06 ± 0.071	1.04 ± 0.039	1.3 ± 0.096	0.995 ± 0.12	0.981 (active)
CC(C)CN(C[C@@H](O)[C@H](Cc1ccccc1)NC(=O)O[C@H]1CO[C@H]2OCC[C@H]21)S(=O)(=O)c1ccc(N)cc1.CCO	1.7 ± 0.13	1.11 ± 0.063	1.7 ± 0.042	0.998 ± 0.056	0.982 ± 0.12	1 ± 0.081	0.996 (active)
O=C(NCc1ccco1)C(=Cc1ccc(-c2ccccc2Cl)o1)NC(=O)c1ccccc1	0.57 ± 0.044	0.745 ± 0.052	0.791 ± 0.07	0.476 ± 0.022	0.859 ± 0.07	0.942 ± 0.11	0.996 (active)
CC1CN(C2=NC(=O)C(=Cc3ccc(-c4ccccc4Cl)o3)S2)CC(C)O1 (stereo not given)	0.495 ± 0.054	0.841 ± 0.053	0.943 ± 0.089	0.813 ± 0.053	1.34 ± 0.12	1.44 ± 0.15	1.02 (active)
Cc1ccc(C(=O)N2N=C(c3ccncc3)CC2(O)C(F)(F)F)cc1 (stereo not given)	0.764 ± 0.062	0.831 ± 0.12	0.985 ± 0.097	0.86 ± 0.043	1.26 ± 0.081	1.29 ± 0.14	1.01 (active)
Cn1cnc2c(F)c(Nc3ccc(Br)cc3Cl)c(C(=O)NOCCO)cc21	0.288 ± 0.015	0.124 ± 0.0099	0.183 ± 0.013	0.852 ± 0.061	3.68 ± 0.24	2.42 ± 0.19	0.684 (inactive)
CC1(C)CC(=O)C2=C(C1)OC(N)=C(C#N)C21C(=O)Nc2ccc(Br)cc21 (stereo not given)	0.954 ± 0.077	1.05 ± 0.08	0.955 ± 0.057	0.967 ± 0.032	1.18 ± 0.1	1.03 ± 0.096	1.01 (active)
CCOC(=O)C1=C(CC)NC2=C(C(=O)CCC2)C1c1ccccc1I (stereo not given)	0.996 ± 0.11	1.02 ± 0.13	0.982 ± 0.1	0.921 ± 0.032	1.27 ± 0.16	1.05 ± 0.19	0.975 (active)
O=C(Cc1ccccc1)NC(NC(=S)Nc1ccc(O)cc1)C(Cl)(Cl)Cl (stereo not given)	0.88 ± 0.075	0.818 ± 0.098	1.06 ± 0.1	0.935 ± 0.032	1.29 ± 0.24	1.57 ± 0.33	1.02 (active)
CC1CCc2c(N3CCC(O)CC3)c(F)cc3c(=O)c(C(=O)O)cn1c23 (stereo not given)	0.975 ± 0.091	0.889 ± 0.051	0.992 ± 0.051	1.03 ± 0.077	0.897 ± 0.046	0.946 ± 0.11	0.995 (active)
Cc1cc(O)c2c(c1)C(=O)c1cccc(O)c1C2=O	0.969 ± 0.08	1.08 ± 0.1	1.1 ± 0.024	0.894 ± 0.08	0.973 ± 0.1	0.953 ± 0.11	0.986 (active)
CC12CCC3c4ccc(O)cc4CCC3C1CC(O)C2O (stereo not given)	1.17 ± 0.28	1.28 ± 0.075	1.24 ± 0.093	0.596 ± 0.022	1.39 ± 0.16	1.44 ± 0.14	0.97 (active)
O=C(O)c1cc(S(=O)(=O)N2CCCCC2)c(Cl)cc1Cl	0.937 ± 0.082	1.04 ± 0.087	0.965 ± 0.12	0.912 ± 0.11	1.18 ± 0.11	1.06 ± 0.28	1.01 (active)
CCc1c(C)[nH]c2c1C(=O)C(CN1CCOCC1)CC2 (stereo not given) [Prestw-1035]	1.2 ± 0.1	0.92 ± 0.07	0.934 ± 0.027	1.03 ± 0.04	0.925 ± 0.049	0.959 ± 0.11	1 (active)

Compound	NF-kB reporter [1, 4]	NF-kB reporter ([1]; agonist: LPS 0.1 ug/mL)	NF-kB reporter ([1]; agonist: MPLA […])	IRF reporter ([2]; agonist: 3'3'-cGAMP 10 ug/mL)	IRF reporter ([2]; agonist: LPS 0.1 ug/mL)	IRF reporter ([2]; agonist: MPLA […])	viability score [3]
CC(C)Sc1ccc(CC(=O)Nc2cnoc2)cc1	0.869 ± 0.044	1.01 ± 0.09	1.15 ± 0.095	0.848 ± 0.051	1.01 ± 0.24	1.1 ± 0.4	0.912 (active)
CC1=NN(c2ccc(S(N)(=O)=O)cc2)C(=O)C1=Cc1ccc(N(C)C)cc1	1.02 ± 0.15	0.967 ± 0.063	0.947 ± 0.04	0.794 ± 0.2	0.899 ± 0.052	0.892 ± 0.06	1 (active)
O=C(CCC(=O)NN=Cc1ccc(O)cc1)NN=Cc1ccc(O)cc1	0.915 ± 0.073	0.963 ± 0.062	0.947 ± 0.036	0.973 ± 0.12	0.974 ± 0.04	0.787 ± 0.085	1 (active)
CN1CCN(CCCN2c3ccccc3Sc3ccc(Cl)cc32)CC1 [Prestw-399]	0.442 ± 0.026	0.845 ± 0.073	1.73 ± 0.048	1.23 ± 0.051	1.1 ± 0.085	1.46 ± 0.15	0.114 (inactive)
COC(=O)c1cccc(Nc2nc(C=Cc3ccccc3)nc3ccccc23)c1	1.3 ± 0.12	1.28 ± 0.1	5.46 ± 0.19	0.658 ± 0.023	0.945 ± 0.14	5.98 ± 0.47	0.851 (active)
COc1ccc(-c2ccc(OCCNC(=O)Cc3ccc(Br)cc3)nn2)cc1	0.959 ± 0.049	1.08 ± 0.084	0.908 ± 0.055	1.02 ± 0.085	1.09 ± 0.2	1.07 ± 0.31	1 (active)
COc1ccc(C2CNC(=O)C2)cc1OC1CCCC1 (stereo not given)	2.76 ± 0.37	2.2 ± 0.43	1.63 ± 0.1	0.942 ± 0.03	0.963 ± 0.18	1.17 ± 0.089	0.973 (active)
CCC1=C(C)CN(C(=O)NCCc2ccc(S(=O)(=O)NC(=O)N[C@H]3CC[C@H](C)CC3)cc2)C1=O	1.08 ± 0.085	1.08 ± 0.062	1.03 ± 0.066	1.22 ± 0.23	0.95 ± 0.067	0.915 ± 0.14	0.996 (active)
Cl.NC12CC3CC(CC(C3)C1)C2	1.44 ± 0.2	1.21 ± 0.38	1.04 ± 0.062	0.909 ± 0.033	1.44 ± 0.24	1.12 ± 0.096	0.983 (active)
Cc1ccc(-n2ncc3c(=O)n(CC=Cc4ccccc4)cnc32)cc1C	0.969 ± 0.086	1.1 ± 0.089	0.96 ± 0.091	1.03 ± 0.061	1.19 ± 0.12	1.06 ± 0.34	0.984 (active)
O=C1C(=Cc2ccncc2)CCC1=Cc1ccncc1	1.03 ± 0.082	0.928 ± 0.08	0.971 ± 0.12	0.993 ± 0.045	1.21 ± 0.17	1.28 ± 0.27	1.01 (active)
CCOc1cc(C=C2SC(=S)N(CCS(=O)(=O)O)C2=O)ccc1O	0.952 ± 0.087	1.04 ± 0.077	0.951 ± 0.15	0.925 ± 0.027	1.28 ± 0.14	0.997 ± 0.2	1.02 (active)
C=C1CCN([C@H](C)[C@](O)(Cn2cncn2)c2ccc(F)cc2F)CC1	1.21 ± 0.12	0.941 ± 0.11	0.986 ± 0.095	1.19 ± 0.054	1.73 ± 0.16	1.3 ± 0.15	0.134 (inactive)
COc1ccc(-c2nc3cc(C4=NNC(=O)CC4C)ccc3[nH]2)cc1 (stereo not given)	2.4 ± 0.37	1.37 ± 0.23	1.14 ± 0.073	0.164 ± 0.057	1.07 ± 0.25	1.33 ± 0.12	0.775 (active)
Cc1cc(=O)n2c(-c3cccc(NC(=O)C4CCCO4)c3)csc2n1 (stereo not given)	1.25 ± 0.072	1.04 ± 0.089	1.01 ± 0.037	0.973 ± 0.093	1.04 ± 0.11	0.936 ± 0.18	0.999 (active)
O=C(Nc1cc(C(F)(F)F)cc(C(F)(F)F)c1)c1ccc([N+](=O)[O-])cc1	0.977 ± 0.09	1.03 ± 0.14	1.02 ± 0.063	0.998 ± 0.03	1.42 ± 0.14	1.05 ± 0.075	1.01 (active)
Cc1c(C(=O)NN2CCCCC2)nn(-c2ccc(Cl)cc2Cl)c1-c1ccc(Cl)cc1	0.799 ± 0.037	1.25 ± 0.11	0.981 ± 0.075	0.282 ± 0.015	0.618 ± 0.13	0.752 ± 0.17	1 (active)
